# Test results from the supplement of paper PMC8728848.
# About 410 targets per protein were measured; listed, in parts, are those with the strongest signals and a random draw of the rest.
# B1: Awp1 (Candida glabrata) (protein)
# chain: MSLITIFAFLIKATLVLSLDILTPTTLTGDQTFNEDVSVVSSLTLNDGSQYLFNNLLQIAPSSASVTANALAAVSVFTFSLPPSSSLSNSGTLIISNSNTGPSTEQHIVITPNVMANTGTITLSLAHTNTDSSSTLIIDPVTFYNTGTINYESIGSETNDPSLTGNILSIGSSGRTLQNLGTINLNAANSYYLLGTITENSGSINVQKGFLYVNALDFIGNTINLSTTTALAFISPVSQVVRVRGVFFGNIIASVGSSGTFSYNTQTGILTVTTNGVYSYDIGCGYNPALMSGQQETLSFQGNPYDTFLVLVNQPIPSDLTCAAVSSSITPSSSVEPSSSVVPSSSVEPSSSVEPSSSVEPSSSVEPSSSVEPSSSVEPSSSVEPSSSVEPSSSVEPSSSVEPSSSVEPSSSVEPSSSVEPSSSVEPSSSVEPSSSVEPSSSVEPSSSVEPSSSVEPSSLIVPSSSVEPSSSVLPSSSVVPSSSVEPSTPPIPSSSVEPSSSVVPSSPAVPSSSVEPSTPPIPSSSVVSASVFDTSSTLPSSPSVPPSSVSPSTISTPSSSAAPSSFCPTCVSSGTPPAPSSSAIVPTSSAGGGNGGDNREPGAAGQPGAAGQPGAAGQPGAAGQPGAAGQPGAAGQPGAAGQPGAAGQPGAAGQPGAAGQPGAGFGVGSEQPTPGAGAGSGSADGNQSGTGSGTGNGQQGSGQAGSGQAGSGQEGSGQAGSGQAGSGQAGSGQAGSGQAGLDNTASGQSEGGQASAMDGDQSGRDGQSNSGSLLQPNAQQGTGSGTGSDIGADQASGESPGQIGDAQPGSGTDQSSGRHSLAAEARTSQSHSLAADARTRSTTRQTSVIAPDTAPGTASGTAPGTAPGTAVVTTFHGCGTVNHKGMINILLALALLVLL
# Experiments:
# Assay in all cases: glycan array binding signal (z-score within array); higher = stronger binding
# Settings in all cases: glycan notation: IUPAC condensed, linker removed
# [1] = biological target: Gal(b1-4)GlcNAc(b1-3)[Gal(b1-4)GlcNAc(b1-6)]Gal(b1-4)GlcNAc
# Summary of the method: (§1)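 The binding signal is a Z-score computed within each array and averaged over linkers. Arrays of the same protein sequence at different concentrations or buffers were also averaged together. Data originate from 3228 arrays in the Consortium for Functional Glycomics database, kept only where the protein sequence was available.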
# [2] = biological target: Gal(b1-4)GlcNAc(b1-6)Gal(b1-4)GlcNAc
# Summary of the method: as §1
# [3] = biological target: GalNAc(b1-4)GlcNAc(b1-3)GalNAc(b1-4)GlcNAc
# Summary of the method: as §1
# GalNAc(b1-6)GalNAc = biological target: GalNAc(b1-6)GalNAc
# Summary of the method: as §1
# GalNAc4S6S(b1-4)GlcNAc = biological target: GalNAc4S6S(b1-4)GlcNAc
# Summary of the method: as §1
# [4] = biological target: GlcA3S(b1-3)Gal(b1-4)GlcNAc(b1-2)Man
# Summary of the method: as §1
# [5] = biological target: GlcNAc(b1-2)[GlcNAc(b1-4)]Man(a1-3)[GlcNAc(b1-4)][GlcNAc(b1-2)Man(a1-6)]Man(b1-4)GlcNAc(b1-4)GlcNAc
# Summary of the method: as §1
# [6] = biological target: GlcNAc(b1-2)[GlcNAc(b1-6)]Man(a1-6)[GlcNAc(b1-2)Man(a1-3)]Man(b1-4)GlcNAc(b1-4)[Fuc(a1-6)]GlcNAc
# Summary of the method: as §1
# [7] = biological target: GlcNAc(b1-2)[GlcNAc(b1-6)]Man(a1-6)[GlcNAc(b1-4)][GlcNAc(b1-2)Man(a1-3)]Man(b1-4)GlcNAc(b1-4)GlcNAc
# Summary of the method: as §1
# [8] = biological target: GlcNAc(b1-3)Gal(b1-3)GalNAc
# Summary of the method: as §1
# [9] = biological target: GlcNAc(b1-3)Gal(b1-4)GlcNAc(b1-3)Gal(b1-4)GlcNAc(b1-2)Man(a1-3)[GlcNAc(b1-3)Gal(b1-4)GlcNAc(b1-3)Gal(b1-4)GlcNAc(b1-2)Man(a1-6)]Man(b1-4)GlcNAc(b1-4)GlcNAc
# Summary of the method: as §1
# [10] = biological target: GlcNAc(b1-3)Gal(b1-4)GlcNAc(b1-3)Gal(b1-4)GlcNAc(b1-3)Gal(b1-4)GlcNAc(b1-2)[GlcNAc(b1-3)Gal(b1-4)GlcNAc(b1-3)Gal(b1-4)GlcNAc(b1-3)Gal(b1-4)GlcNAc(b1-6)]Man(a1-6)[GlcNAc(b1-3)Gal(b1-4)GlcNAc(b1-3)Gal(b1-4)GlcNAc(b1-3)Gal(b1-4)GlcNAc(b1-2)Man(a1-3)]Man(b1-4)GlcNAc(b1-4)[Fuc(a1-6)]GlcNAc
# Summary of the method: as §1
# [11] = biological target: GlcNAc(b1-4)Gal(b1-4)GlcNAc
# Summary of the method: as §1
# Kdn(a2-3)Gal(b1-3)GalNAc = biological target: Kdn(a2-3)Gal(b1-3)GalNAc
# Summary of the method: as §1
# [12] = biological target: Kdn(a2-3)Gal(b1-4)[Fuc(a1-3)]GlcNAc
# Summary of the method: as §1
# [13] = biological target: Man(a1-2)Man(a1-2)Man(a1-3)Man
# Summary of the method: as §1
# MurNAc(b1-4)GlcNAc = biological target: MurNAc(b1-4)GlcNAc
# Summary of the method: as §1
# [14] = biological target: Neu5Ac(a2-3)Gal(b1-3)GlcNAc(b1-6)GalNAc
# Summary of the method: as §1
# [15] = biological target: Neu5Ac(a2-3)Gal(b1-3)]Neu5Ac(a2-3)Gal(b1-4)]GlcNAc
# Summary of the method: as §1
# [16] = biological target: Neu5Ac(a2-3)Gal(b1-4)GlcNAc
# Summary of the method: as §1
# [17] = biological target: Neu5Ac(a2-3)Gal(b1-4)GlcNAc(b1-2)Man(a1-3)[GlcNAc(b1-4)][Neu5Ac(a2-3)Gal(b1-4)GlcNAc(b1-2)Man(a1-6)]Man(b1-4)GlcNAc(b1-4)GlcNAc
# Summary of the method: as §1
# [18] = biological target: Neu5Ac(a2-3)Gal(b1-4)GlcNAc(b1-3)Gal
# Summary of the method: as §1
# [19] = biological target: Neu5Ac(a2-3)Gal(b1-4)GlcNAc(b1-3)Gal(b1-4)GlcNAc(b1-3)Gal(b1-4)GlcNAc(b1-2)Man(a1-3)[Neu5Ac(a2-3)Gal(b1-4)GlcNAc(b1-3)Gal(b1-4)GlcNAc(b1-3)Gal(b1-4)GlcNAc(b1-2)Man(a1-6)]GalNAc
# Summary of the method: as §1
# [20] = biological target: Neu5Ac(a2-3)Gal(b1-4)GlcNAc(b1-3)Gal(b1-4)GlcNAc(b1-3)[Neu5Ac(a2-3)Gal(b1-4)GlcNAc(b1-3)Gal(b1-4)GlcNAc(b1-6)]GalNAc
# Summary of the method: as §1
# [21] = biological target: Neu5Ac(a2-3)Gal(b1-4)[Fuc(a1-3)]GlcNAc(b1-2)Man
# Summary of the method: as §1
# [22] = biological target: Neu5Ac(a2-3)Gal(b1-4)[Fuc(a1-3)]GlcNAc(b1-3)Gal
# Summary of the method: as §1
# [23] = biological target: Neu5Ac(a2-3)Gal(b1-4)[Fuc(a1-3)]GlcNAc(b1-3)Gal(b1-4)[Fuc(a1-3)]GlcNAc(b1-3)Gal(b1-4)[Fuc(a1-3)]GlcNAc
# Summary of the method: as §1
# [24] = biological target: Neu5Ac(a2-3)Gal(b1-4)[Fuc(a1-3)]GlcNAc(b1-6)[Gal(b1-3)]GalNAc
# Summary of the method: as §1
# [25] = biological target: Neu5Ac(a2-3)[GalNAc(b1-4)]Gal(b1-4)GlcNAc
# Summary of the method: as §1
# Neu5Ac(a2-6)Gal(b1-4)Glc = biological target: Neu5Ac(a2-6)Gal(b1-4)Glc
# Summary of the method: as §1
binder,measurement,setting,value
B1,glycan array binding signal (z-score),[1],-0.342
same,glycan array binding signal (z-score),[2],-0.366
same,glycan array binding signal (z-score),[3],1.95
same,glycan array binding signal (z-score),GalNAc(b1-6)GalNAc,2.29
same,glycan array binding signal (z-score),GalNAc4S6S(b1-4)GlcNAc,1.51
same,glycan array binding signal (z-score),[4],0.488
same,glycan array binding signal (z-score),[5],0.047
same,glycan array binding signal (z-score),[6],-0.571
same,glycan array binding signal (z-score),[7],-1
same,glycan array binding signal (z-score),[8],2.02
same,glycan array binding signal (z-score),[9],-0.505
same,glycan array binding signal (z-score),[10],2.24
same,glycan array binding signal (z-score),[11],1.07
same,glycan array binding signal (z-score),Kdn(a2-3)Gal(b1-3)GalNAc,-1.24
same,glycan array binding signal (z-score),[12],-0.924
same,glycan array binding signal (z-score),[13],-0.346
same,glycan array binding signal (z-score),MurNAc(b1-4)GlcNAc,-1.87
same,glycan array binding signal (z-score),[14],0.214
same,glycan array binding signal (z-score),[15],0.442
same,glycan array binding signal (z-score),[16],0.13
same,glycan array binding signal (z-score),[17],0.483
same,glycan array binding signal (z-score),[18],0.691
same,glycan array binding signal (z-score),[19],1.61
same,glycan array binding signal (z-score),[20],-0.297
same,glycan array binding signal (z-score),[21],-0.217
same,glycan array binding signal (z-score),[22],0.412
same,glycan array binding signal (z-score),[23],-0.603
same,glycan array binding signal (z-score),[24],-0.493
same,glycan array binding signal (z-score),[25],-0.217
same,glycan array binding signal (z-score),Neu5Ac(a2-6)Gal(b1-4)Glc,-1.39
